PubChem BioAssay (NCATS)
Results filed as inconclusive are left out. The source made the active and inactive calls. Unless noted, the call rests on the fitted dose curve; in most records, active means well fitted curve in the direction sought with a large enough effect; inconclusive means small, poorly fitted or top-dose-only effect, or another doubt; inactive means no such curve, though single readings can be large; an effect the other way counts as inactive or inconclusive.

Legend:
[1] = Primary qHTS for inhibitors of La Crosse Virus (LACV) - induced cell death in SH-SY5Y cells (AID 1508616);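 further: top concentration of the series differs between compounds; higher means more rescue of cells from virus-induced death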
Summary of the method: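 Protection against LACV-induced cell death is scored in SH-SY5Y cells exposed to compounds and virus (0.01 MOI) for 6 days. Data normalized to virus-infected DMSO wells and virus-free DMSO wells.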

[2] = molecular target: Calcium and integrin-binding protein 1 (Homo sapiens) (UniProt Q99828); assay: Primary qHTS for Identification of Calcium Integrin Binding Protein 1 (CIB1) Competitor (AID 1508620);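 further: GST tagged CIB1 binding a fluorescein labelled alphaIIb integrin peptide tracer; top concentration of the series differs between compounds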
Chain of Calcium and integrin-binding protein 1 (Homo sapiens) (Q99828 whole entry, looked up): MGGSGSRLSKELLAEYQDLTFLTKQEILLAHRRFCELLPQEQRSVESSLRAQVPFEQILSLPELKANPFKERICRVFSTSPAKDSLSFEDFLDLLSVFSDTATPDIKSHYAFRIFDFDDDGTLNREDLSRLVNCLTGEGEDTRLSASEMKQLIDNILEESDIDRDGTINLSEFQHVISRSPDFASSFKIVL
Summary of the method: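 Fluorescence polarization competition: CIB1-GST (1 uM final) preincubated with compound 15 min at room temperature, then FITC-labeled alphaIIb peptide (100 nM final) added for another 15 min. Polarization read at Ex 480/Em 540.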

[3] = molecular target: Cytochrome P450 2D6 (Homo sapiens) (UniProt P10635); assay: Cytochrome P450 family 2 subfamily D member 6 (CYP2D6) small molecule antagonists: luciferase biochemical (cell-free) qHTS assay (AID 1645840; active means well fitted curve in the direction sought with a large enough effect in the repeat runs; an effect the other way counts as inactive or inconclusive; further: nearly all actives have a fitted effect of over 55% in size; further: potency means the concentration at half of the fitted maximal effect)
Chain of Cytochrome P450 2D6 (Homo sapiens) (P10635 whole entry, looked up): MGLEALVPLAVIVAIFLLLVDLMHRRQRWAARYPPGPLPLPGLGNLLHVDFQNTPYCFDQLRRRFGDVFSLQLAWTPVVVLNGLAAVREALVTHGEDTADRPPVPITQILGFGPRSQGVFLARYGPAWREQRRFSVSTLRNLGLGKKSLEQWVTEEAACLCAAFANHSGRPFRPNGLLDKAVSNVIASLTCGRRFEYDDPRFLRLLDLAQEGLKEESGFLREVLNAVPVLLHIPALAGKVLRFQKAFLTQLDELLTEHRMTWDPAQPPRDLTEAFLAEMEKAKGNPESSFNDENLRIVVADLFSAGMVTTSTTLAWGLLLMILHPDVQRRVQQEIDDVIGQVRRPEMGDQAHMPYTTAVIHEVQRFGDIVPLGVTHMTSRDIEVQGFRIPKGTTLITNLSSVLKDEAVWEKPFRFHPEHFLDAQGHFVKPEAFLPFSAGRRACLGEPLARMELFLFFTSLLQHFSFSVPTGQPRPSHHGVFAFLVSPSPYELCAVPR
Summary of the method: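 P450-Glo luminescent screen: recombinant CYP2D6 enzyme–proluciferin substrate mix preincubated with compound 10 min at room temperature, then NADPH regeneration added for 1 h at room temperature. Detection reagent added for 20 min; luciferin light read as relative luminescence units.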

[4] = molecular target: Cytochrome P450 2C9 (Homo sapiens) (UniProt P11712); assay: Cytochrome P450 family 2 subfamily C member 9 (CYP2C9) small molecule antagonists: luciferase biochemical (cell-free) qHTS assay (AID 1645842; active means well fitted curve in the direction sought with a large enough effect in the repeat runs; an effect the other way counts as inactive or inconclusive; further: nearly all actives have a fitted effect of over 55% in size; further: potency means the concentration at half of the fitted maximal effect)
Chain of Cytochrome P450 2C9 (Homo sapiens) (P11712 whole entry, looked up): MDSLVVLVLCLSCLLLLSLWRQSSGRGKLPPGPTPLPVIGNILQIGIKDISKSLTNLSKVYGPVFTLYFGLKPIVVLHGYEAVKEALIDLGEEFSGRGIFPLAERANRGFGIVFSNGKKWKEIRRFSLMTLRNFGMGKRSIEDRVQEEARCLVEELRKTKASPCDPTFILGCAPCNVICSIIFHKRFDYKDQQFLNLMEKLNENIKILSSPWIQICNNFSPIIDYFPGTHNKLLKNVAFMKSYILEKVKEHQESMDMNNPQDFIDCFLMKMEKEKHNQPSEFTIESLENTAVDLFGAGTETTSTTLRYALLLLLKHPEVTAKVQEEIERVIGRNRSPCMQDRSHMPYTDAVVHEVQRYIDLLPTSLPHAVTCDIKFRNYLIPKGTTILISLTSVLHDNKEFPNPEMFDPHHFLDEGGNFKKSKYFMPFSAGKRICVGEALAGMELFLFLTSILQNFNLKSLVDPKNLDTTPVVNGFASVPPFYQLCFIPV
Summary of the method: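 Luminescence, after 20 min with luciferin detection reagent, reflected CYP2C9 turnover during a 1 h NADPH-driven reaction at 37C. Enzyme-substrate mix contained 0.4% bovine serum albumin and was preincubated with compound 10 min at room temperature.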

[5] = Primary qHTS for inhibitors of nuclear receptor binding SET domain protein 2 (NSD2) in an isogenic RCH-ACV NSD2 p.E1099K mutant (9B) (AID 1645876); further: nearly all actives have a fitted effect of over 70% in size; further: potency means the concentration at half of the fitted maximal effect
[6] = Primary qHTS for inhibitors of nuclear receptor binding SET domain protein 2 (NSD2) in an RCH-ACV wild type WT cells (2C) (AID 1645877); further: nearly all actives have a fitted effect of over 70% in size; further: potency means the concentration at half of the fitted maximal effect
[7] = Primary qHTS for small molecule stabilizers of the endoplasmic reticulum resident proteome: Secreted ER Calcium Modulated Protein (SERCaMP) assay (AID 1508630)
Summary of the method: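 GLuc-SERCaMP-expressing SH-SY5Y cells, pretreated 16 h with compound, are challenged with thapsigargin to empty ER calcium stores; after 4 h, coelenterazine is added directly to the medium and luminescence is imaged.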

[8] = A High-Content qHTS Against Drug Library for the Identification of Small Molecules that Inhibit DYT1 Early Onset Primary Dystonia-Associated Cell Pathology (AID 1645839; calls by dose curve)
Summary of the method: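 Readout: %pathology, the punctate EGFP-TorsinA distribution from imaging, as the primary channel and cell count as the toxicity counterscreen. HEK293 Flp-In cells expressing delE TorsinA were induced with tetracycline and treated with compound for 48 h.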

[9] = Cytotoxicity counterscreen for inhibitors of SARS-CoV-2 cell entry (AID 1645845; calls by dose curve; further: nearly all actives have a fitted effect of over 50% in size)
Summary of the method: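 Expi293F/hACE2 cells seeded overnight; cpd pin-transferred in DMSO, 1 h preincubation, + media, 48 h 37 C 5% CO2; ATPLite 1step luminescence; normalized to cells and no cells.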

[10] = Primary qHTS to identify inhibitors of SARS-CoV-2 cell entry (AID 1645846; calls by dose curve; further: nearly all actives have a fitted effect of over 45% in size); conditions: activity change, negative = inhibition: at 57.1 µM (top of the series) unless noted
Summary of the method: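 Inhibition of spike-mediated entry was scored in human ACE2-transfected Expi293F cells. Particles were MLV-pseudotyped with Wuhan-Hu-1 S carrying a 19-aa C-terminal deletion; signal was luciferase after two days, scaled between spike PP and fusion-protein-free PP.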

[11] = Counterscreen qHTS for small molecule stabilizers of the endoplasmic reticulum resident proteome: GLuc-NoTag assay (AID 1508627); further: potency means the concentration at half of the fitted maximal effect
Summary of the method: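 SH-SY5Y cells stably expressing constitutively secreted GLuc (no SERCaMP tag) were pre-incubated 5 h, treated with compound for 19 h, then 100 nM thapsigargin for 4 h at 37C; medium GLuc read by coelenterazine luminescence.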

[12] = Cell Viability qHTS for small molecule stabilizers of the endoplasmic reticulum resident proteome (AID 1508629); conditions: cell viability counter-screen, 100 nM thapsigargin for final 4 h;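 further: potency means the concentration at half of the fitted maximal effect; compound exposure about 46 h in total before the viability read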

CC(CC(C#N)(c1ccccc1)c1ccccc1)N(C)C (stereo not drawn)
active: Potency [3] 5.61 µM | Potency [5] 17.2 µM
inactive: outcome [1] | Potency [2] | Potency [4]

CCC1(c2ccccc2)CCC(=O)NC1=O (stereo not drawn)
inactive: outcome [1] | Potency [2] | Potency [3] | Potency [5] | Potency [6]

O=C(N[C@@H]1N=C(c2ccccc2F)c2cccc3c2N(CC3)C1=O)c1cc2ccccc2[nH]1
inactive: outcome [1] | Potency [2] | Potency [3]

CC(C)=C[C@@H]1[C@@H](C(=O)OCc2coc(Cc3ccccc3)c2)C1(C)C
active: Potency [4] 7.76 µM
inactive: Potency [2] | outcome [7] | outcome [8] | Potency [3]

CC(C(O)c1ccccc1)N(C)C/C=C/c1ccccc1 (stereo not drawn)
inactive: outcome [1] | Potency [2] | outcome [8] | Potency [9]
active: Potency [3] 0.0389 µM

O=c1n(Cl)c(=O)n(Cl)c(=O)n1Cl
inactive: outcome [1] | Potency [2] | outcome [8] | Potency [3] | Potency [4] | Potency [9] | Potency [5] | Potency [6]
1.05%: activity change, negative = inhibition [10]

Nc1ccc(Cl)cc1C(=O)c1ccccc1F
inactive: outcome [1] | Potency [2] | Potency [5]

COP(=S)(OC)Oc1ccc(S(N)(=O)=O)cc1
inactive: outcome [1] | Potency [2] | outcome [8] | Potency [9] | Potency [5] | Potency [6]
active: Potency [4] 4.36 µM

CC[n+]1c(-c2ccccc2)c2cc(N)ccc2c2ccc(N)cc21
inactive: outcome [1] | outcome [8]
active: Potency [11] 20 µM | Potency [12] 3.16 µM | Potency [3] 3.47 µM | Potency [5] 5.96 µM | Potency [6] 2.66 µM

Nc1ccccc1C(=O)OCC(O)CO (stereo not drawn)
-1.98%: activity change, negative = inhibition [10]
inactive: outcome [1] | Potency [2] | Potency [3] | Potency [4] | Potency [5] | Potency [6]

CC1Sc2c(C(=O)O)c(=O)c3cc(F)c(N4CCNCC4)cc3n21 (stereo not drawn)
inactive: outcome [1] | Potency [2] | outcome [8] | Potency [3] | Potency [4] | Potency [5] | Potency [6]
